tim23-1 inh: growth inhibitors of tim23-1 mutant yeast. S. cerevisiae tim23-1 growth, BacTiter-Glo luminescence, 24 h. inhibition, % at 20 µM. actives 1.3% (n = 330,000);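 active means growth inhibition of the mutant yeast at or above 50%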;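 further: temperature-sensitive mutant grown at 25 °C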
tim10-1 inh: inhibits growth of tim10-1 mutant yeast. inhibition, % at 20 µM. S. cerevisiae tim10-1 ts strain growth, BacTiter-Glo, 24 h. actives 2.2% (n = 330,000);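 active means inhibition of at least 40%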;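 further: mutant grown at 25 °C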
TIM10 inh: TIM10 yeast growth inhibition | S. cerevisiae TIM10 strain growth, BacTiter-Glo luminescence, 24 h | inhibition, % at 10 µM | actives 1.4% (n = 330,000) | AID 463195;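 active means inhibition of 40% or more at the single tested concentration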;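 further: wild-type TIM10 isogenic control strain grown at permissive 25 °C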
SKKanGAS inh: SKKanGAS growth inhibition. S. pyogenes SKKanGAS, kanamycin growth, BacTiter-Glo, 6 h. inhibition, % at 7.5 µM. actives 1.3% (n = 300,000). AID 1662;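 active means mean replicate score, as percent of positive control median, at least 50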;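 further: strain carries kanamycin resistance gene driven by streptokinase promoter and grows in 40 µg/ml kanamycin; loss of luminescence reflects streptokinase promoter inhibition or plain growth inhibition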
PfHsp90 set2: inhibits growth of yeast expressing Plasmodium falciparum Hsp90; inhibition, % at 9.4 µM; AID 504621; S. cerevisiae expressing PfHsp90, BacTiter-Glo ATP, 48 h; yeast lacking PDR1 and PDR3 efflux regulators; actives 0.32% (n = 310,000);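 active means every replicate shows inhibition above about 80%, whatever the replicate mean, limit read from the data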
NALP3 yeast inh: inhibitors of NALP3 inflammasome in yeast. Yeast reconstituted NLRP3/ASC/caspase-1, beta-gal luminescence, 24 h. inhibition, % at 10 µM. actives 0.39% (n = 330,000);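 active means inhibition of 50% or more; inactive means inhibition below 50%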
tim10-1 conf: tim10-1 yeast growth inhibition, confirmed | actives 56% (n = 7,400) | inhibition, % at 20 µM | shares compounds with tim10-1 inh | AID 463213 | S. cerevisiae tim10-1 ts strain growth, BacTiter-Glo, 24 h;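 active means inhibition of yeast growth at or above a set limit in either of two repeat tests at 20 µM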;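 further: tim10-1 mutant grown at permissive 25 °C to find synthetic lethal compounds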
Large screens that a line does not name were inactive (follow-up assays come after a bar, where shown); ! = a repeat was not active. This is a sample that favours compounds with a hit; in the whole collection about 4.5% have one here.

CC1=CC(C)(C)N2C(=O)C3(SCC(=O)N3c3ccc(O)cc3)c3cc(C)cc1c32 (centres undefined)	tim10-1 inh 43 | tim10-1 conf inactive
CCCCn1c(N)c(N(CCOC)C(=O)c2cc(-c3ccc(OC)cc3)nc3ccccc23)c(=O)[nH]c1=O	none
N#CCC(=O)NNC(=S)NC(=O)C(c1ccccc1)c1ccccc1	none
CCOc1ccccc1NC(=O)CSc1nnc(CCC(=O)Nc2ccccc2F)n1C	none
CCOc1ccc(OCCC(=O)OCC(=O)Nc2cc(OCC)c(N3CCOCC3)cc2OCC)cc1	tim10-1 inh 46 | tim10-1 conf inactive
Cc1c(C(=O)NCC2COc3ccccc3O2)oc2ccc(S(=O)(=O)N3CCOCC3)cc12 (centres undefined)	tim10-1 inh 42 (no result: PfHsp90 set2) | tim10-1 conf inactive
C=CCNC(=O)C1CC(=O)N(c2ccc(OCC(=O)Nc3c(C)cccc3C)cc2)C1 (centres undefined)	none
COc1cc(N=c2ssnc2Cl)c(OC)cc1Cl	tim10-1 inh 41.7!, PfHsp90 set2 90.9! | tim10-1 conf 50.8
COCCn1c(N)c(C(=O)OCc2ccccc2)c2nc3ccccc3nc21	tim10-1 inh 42.7 (no result: PfHsp90 set2) | tim10-1 conf inactive
CCCCc1ccc(NS(=O)(=O)c2cccs2)cc1	tim10-1 inh 41 (no result: PfHsp90 set2) | tim10-1 conf inactive
COc1cccc(NC(=O)c2cccnn2)c1	none
CCc1cc2c(C)cc(=O)oc2cc1OC(=O)C1CCCN1C(=O)OC(C)(C)C (centres undefined)	tim10-1 inh 46 (no result: PfHsp90 set2) | tim10-1 conf inactive
CCSc1nnc(NC(=O)CN2C(=O)N(C)C3(CCCCC3)C2=O)s1	tim10-1 inh 97 (no result: SKKanGAS inh) | tim10-1 conf inactive
Fc1ccc(NC(=S)Nc2cccc3ccccc23)cc1F	tim10-1 inh 41.8 | tim10-1 conf inactive
O=[N+]([O-])c1ccc(N=NNc2ccccc2)cc1	tim10-1 inh 42 | tim10-1 conf 34
Cc1cc(C)c(Cn2cnc3ccccc32)c(C)c1	tim10-1 inh 43 | tim10-1 conf inactive
COC(=O)c1ccc(OC(=O)CS(=O)c2ccccc2[N+](=O)[O-])cc1 (centres undefined)	tim10-1 inh 55.4 | tim10-1 conf 35.5
CN1/C(=C\C(=O)COC(=O)CNC(=O)c2ccc3ccccc3c2)C(C)(C)c2ccccc21	tim10-1 inh 44 | tim10-1 conf inactive
C=CCOc1ccc(/C=C/C(=O)OCC(=O)N(C)C2CCS(=O)(=O)C2)cc1 (centres undefined)	none
O=Cc1cn[nH]c1-c1ccccc1	none
Cc1ccc(Sc2ccc(S(=O)(=O)Nc3ccc(C(=O)O)cc3)cc2)cc1C	none (no result: SKKanGAS inh)
CC(=O)c1cccc(NC(=S)NC(=O)Cc2ccccc2)c1	tim10-1 inh 45.9 | tim10-1 conf inactive
COc1ccc(C)cc1S(=O)(=O)n1nc(C)cc1C	none
Cc1ccc(S(=O)(=O)N2CCN(C(=O)COC(=O)CCOc3ccc(C(C)(C)C)cc3)CC2)cc1	tim10-1 inh 49.0 | tim10-1 conf inactive
C=C1CCC[C@]2(C)C[C@H]3OC(=O)C(CN[C@@H](C)c4ccccc4)[C@H]3CC12 (some centres undefined)	none (no result: tim23-1 inh, tim10-1 inh, TIM10 inh, NALP3 yeast inh)
COc1ccc(C(=O)n2cc(C(=O)c3cc(C)ccc3O)cn2)cc1OC	none
O=C(Nc1ccccc1N1CCN(C(=O)c2ccc(Cl)cc2)CC1)c1ccc([N+](=O)[O-])o1	tim10-1 inh 44, SKKanGAS inh 79 | tim10-1 conf inactive
CCOc1cccc(/C=N/NC(=O)c2ccc3c(c2)OCCO3)c1O	tim10-1 inh 48.4, SKKanGAS inh 95.3 | tim10-1 conf inactive
COc1ccc(C2=C(N)c3ccccc3C2=O)cc1	none
CCCOc1ccc2c3c(c(=O)oc2c1OCCC)CCCC3	none
CCOC(=O)C1=NN(c2ccccc2)C(=O)/C1=C\c1ccc(N(C)C)cc1	tim10-1 inh 40 | tim10-1 conf inactive
Cc1cccc(NCc2ccccc2O)n1	none
O=C(C1CCN(S(=O)(=O)c2cccc3cccnc23)CC1)N1CC=C(c2ccccc2)CC1	tim10-1 inh 43 (no result: SKKanGAS inh, PfHsp90 set2) | tim10-1 conf inactive
O=S(=O)(c1ccccc1)N1CCN(C/C=C/c2ccccc2)CC1	none

From PubChem BioAssay
